Reference: the supplement of paper PMC8975748
Structures can show the parent of a compound that is named as a salt.

test system: Saccharomyces cerevisiae BY4741 SeMeCo community; test: z-score of subpopulation abundance vs DMSO median, subpopulation auxotrophic for HLUM; higher = larger share of this subpopulation than in DMSO controls; conditions: 10 µM; 24 h; SM minimal medium; subpopulation (auxotrophy): HLUM
Method: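 Fluorescent four-plasmid SeMeCo (self-establishing metabolically cooperating S. cerevisiae BY4741 community; plasmids pH-mRuby2, pL-mWasabi, pU-eCFP, pM-TagRFP657) was grown 24 h in minimal SM medium with each Selleck FDA-approved drug at 10 µM in 384-well plates. Cells were fixed and imaged by high-content confocal microscopy. For each auxotrophic subpopulation (and the prototroph), a z-score gives the deviation from the DMSO vehicle-control population median.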

Compound	z-score of subpopulation abundance
O=C(O[C@H]1C[N+]2(CCCOc3ccccc3)CCC1CC2)C(O)(c1cccs1)c1cccs1 [Aclidinium Bromide]	-0.18
C[N+]1(C)[C@@H]2C[C@@H](OC(=O)[C@H](CO)c3ccccc3)C[C@H]1[C@@H]1O[C@@H]12 [Methscopolamine]	0.24
O=c1cccc2n1C[C@@H]1CNC[C@H]2C1 [Cytisine]	-0.32
CC(=O)O[C@H]1C[C@@H]2CC[C@@H]3[C@H](CC[C@@]4(C)[C@H]3C[C@H]([N+]3(C)CCCCC3)[C@@H]4OC(C)=O)[C@@]2(C)C[C@@H]1[N+]1(C)CCCCC1 [Pancuronium dibromide]	-0.93
Cc1cc(O)ccc1Cl [Chlorocresol]	-0.16
CC[C@H]1CN2CC[C@]3(C(=O)Nc4ccccc43)[C@@H]2C[C@@H]1/C(=C\OC)C(=O)OC [Rhynchophylline]	0
COc1ccc(C(CN(C)C)C2(O)CCCCC2)cc1 (stereo not given) [Venlafaxine]	-0.12
CN(C)C(=O)Oc1cccc([N+](C)(C)C)c1 [Neostigmine Bromide]	-0.18
CC[C@H]1[C@@H]2C[C@H]3[C@@H]4N(C)c5ccccc5[C@]45C[C@@H]([C@@H]2[C@H]5O)N3[C@@H]1O [Ajmaline]	-0.76
NCC(O)c1ccc(O)cc1 (racemic) [(+,-)-Octopamine HCl]	-0.38
C=CCN1C[C@H](C(=O)N(CCCN(C)C)C(=O)NCC)C[C@@H]2c3cccc4[nH]cc(c34)C[C@H]21 [Cabergoline]	0.78
O=c1[nH]c2ccccc2n1CCCN1CCC(n2c(=O)[nH]c3cc(Cl)ccc32)CC1 [Domperidone]	0.88
C[C@@H]1O[C@@H](O[C@H]2C[C@@H](O)[C@]3(CO)[C@H]4[C@H](O)C[C@]5(C)[C@@H](C6=CC(=O)OC6)CC[C@]5(O)[C@@H]4CC[C@]3(O)C2)[C@H](O)[C@H](O)[C@H]1O [Ouabain]	-0.91
C=C(C)[C@H]1Cc2c(ccc3c2O[C@@H]2COc4cc(OC)c(OC)cc4[C@@H]2C3=O)O1 [Rotenone (Barbasco)]	0.56
CN(C)[C@@H]1C(=O)C(C(N)=O)=C(O)[C@@]2(O)C(=O)C3=C(O)c4c(O)cccc4[C@@](C)(O)[C@H]3[C@H](O)[C@@H]12 [Oxytetracycline Dihydrate]	-0.3
CC[N+](C)(CC)CCOC(=O)C(O)(c1ccccc1)c1ccccc1 [Methylbenactyzine Bromide]	-1.18
CCOC(=O)Nc1ccc(NCc2ccc(F)cc2)cc1N [Retigabine]	-0.4
C[C@H]1O[C@H](O[C@H]2[C@H](O)[C@@H](O)[C@@H](O)[C@H](O)[C@@H]2O)[C@@H](N)C[C@@H]1NC(=N)C(=O)O [Kasugamycin hydrochloride]	-0.04
NC(=O)CN1CCCC1=O [Piracetam]	0.98
C=CC[C@]1(O)CC[C@H]2[C@@H]3CCC4=CC(=O)CCC4=C3C=C[C@@]21C [Altrenogest]	-0.9

Compound	z-score of subpopulation abundance
CC[C@@H](C(N)=O)N1CCCC1=O [Levetiracetam]	-0.38
COc1cc2c(cc1OC)C1CC(=O)C(CC(C)C)CN1CC2 (stereo not given) [Tetrabenazine (Xenazine)]	2.34
Cc1cc(C(C#N)c2ccc(Cl)cc2)c(Cl)cc1NC(=O)c1cc(I)cc(I)c1O (stereo not given) [Closantel]	0.27
COc1ccc2[nH]cc(CCN)c2c1 [5-Methoxytryptamine]	0.69
C[N+](C)(C)CCCCCCCCCC[N+](C)(C)C [Decamethonium Bromide]	-0.4
COc1ccc2c(c1)[C@]13CCCC[C@@H]1[C@H](C2)N(C)CC3 [Dextromethorphan hydrobromide hydrate]	-0.5
N#Cc1nn(-c2c(Cl)cc(C(F)(F)F)cc2Cl)c(N)c1[S+]([O-])C(F)(F)F (stereo not given) [Fipronil]	-0.22
CN(C)C(=O)Oc1ccc[n+](C)c1 [Pyridostigmine Bromide]	-1.14
C[C@@H]1CC[C@H]2[C@@H](C)C(=O)O[C@@H]3O[C@@]4(C)CC[C@@H]1[C@]32OO4 [Artemisinin]	-0.59
C[N+]12CCC(CC1)C(OC(=O)C(O)(c1ccccc1)c1ccccc1)C2 (stereo not given) [Clidinium Bromide]	0.51
CN1c2ccccc2C(NCCCCCCC(=O)O)c2ccc(Cl)cc2S1(=O)=O (stereo not given) [Tianeptine sodium]	0.87
CC[C@@]1(O)C(=O)OCc2c1cc1n(c2=O)Cc2cc3ccccc3nc2-1 [Camptothecin]	-0.44
COc1ccc2c3c([nH]c2c1)C(C)=NCC3 [Harmaline]	-1.92
CN[C@@H]1[C@@H](O)[C@@H](O[C@@H]2[C@@H](O)[C@H](O[C@H]3O[C@H]([C@@H](C)O)[C@@H](O)[C@H](O)[C@H]3N)[C@@H](N)C[C@H]2N)OC[C@]1(C)O [Geneticin (G418 Sulfate)]	-0.56
CC1(C)SC2C(N)C(=O)N2C1C(=O)O (stereo not given) [6-Aminopenicillanic acid]	-0.72
CN1[C@@H]2C[C@@H](OC(=O)[C@H](CO)c3ccccc3)C[C@H]1[C@@H]1O[C@@H]12 [Scopolamine HBr]	-0.88
COc1ccc(C(CN(C)C)C2(O)CCCCC2)cc1 (stereo not given) [Venlafaxine HCl]	-0.19
N[C@@H]1C[C@H]1c1ccccc1 [Tranylcypromine (2-PCPA) HCl]	0.28
O=[N+]([O-])C(Br)(CO)CO [Bronopol]	0.53
CN1[C@@H]2C[C@@H](OC(=O)[C@H](CO)c3ccccc3)C[C@H]1[C@@H]1O[C@@H]12 [Scopolamine HBr trihydrate]	-0.22
